In PubChem BioAssay AID743287 (Broad Institute, 2014):
In all, about 370,000 compounds went through this assay and about 2,300 (0.62%) were called active. The entries come from a sample that favours actives as a whole. Values without a mark were called inactive.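 How the source made its calls: active means lowest replicate activation of at least 40%, so every replicate reaches that level; inactive means the rest.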

assay: primary screen for activators of insulin secretion dependent on glucose, INS-1E cells, GLuc reporter luminescence (AID 743287); settings: INS-1E GLuc reporter insulin secretion, 2-3 h, at 16.6 µM, active compounds read high;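 further: 0% = median of neutral control wells and 100% = median of IBMX positive control wells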

Row | Structure (SMILES) | activation
1 | CCC1OC(c2ccc([N+](=O)[O-])cc2)=Nc2ccccc21 (stereo not drawn) | 0.826%
2 | COCc1cc(=O)n2[nH]c(C)c(-c3ccccc3)c2n1 | -1.45%
3 | COc1ccc(NC(=O)Nc2ccc3c(c2)C(=O)N([C@@H](C)CO)C[C@@H](C)[C@@H](CN(C)C(=O)Nc2ccc(F)cc2)OCCCC[C@@H](C)O3)cc1 | -7.03%
4 | Fc1c(F)c(C(F)(F)F)c(F)c(F)c1N1CCN(c2ccc3nnc(C(F)(F)F)n3n2)CC1 | 57% (active)
5 | C/C=C/c1ccc2c(c1)O[C@H](CN(C)C)[C@H](C)CN([C@H](C)CO)S2(=O)=O | 14.9%
6 | COCC#Cc1cnc2c(c1)C(=O)N([C@H](C)CO)C[C@H](C)[C@H](CN(C)C(=O)Cc1cccnc1)O2 | 27.8%
7 | Cc1ccc2[nH]c(=O)c(CN(C)S(=O)(=O)c3cccc4nonc34)cc2c1 | 6.21%
8 | COc1ccc(NC(=O)N(C)C[C@H]2Oc3c(NC(=O)Nc4cccc5ccccc45)cccc3C(=O)N([C@H](C)CO)C[C@@H]2C)cc1 | -5.46%
9 | Cc1cc(C)c2oc(C(=O)Nc3ccc(S(=O)(=O)Nc4nccc(C)n4)cc3)cc(=O)c2c1 | 74.6% (active)
10 | C[C@@H]1CN([C@H](C)CO)S(=O)(=O)c2ccc(-c3ccccc3)cc2O[C@@H]1CN(C)CC1CC1 | 10.8%
11 | Cc1ccc(C)c(NC(=O)NNC(=O)c2ccc3ccccc3c2O)c1 | -0.162%
12 | COc1ccc(/C=C/C(=O)Nc2ccc(C34CC5CC(CC(O)(C5)C3)C4)cc2)cc1OC | 11.4%
13 | COc1ccc2c3c([nH]c2c1)[C@@H](CO)N(C(=O)C1CC1)CC31CCN(C(=O)c2ccncc2)CC1 | 1.51%
14 | C#CC(CCN1CCCCC1)(OC)c1ccccc1 (stereo not drawn) | 17.7%
15 | COc1cccc(C#Cc2ccc([C@@H]3[C@H]4CN(C(=O)Cc5ccccc5)CC(=O)N4[C@H]3CO)cc2)c1 | 6.19%
16 | Cc1ccc(S(=O)(=O)N(C)c2nc3ccccc3n3c(C(C)C)nnc23)cc1 | 66.1% (active)
17 | CCCCCCCCCCOC(=O)Cn1c(COc2ccc(C)cc2)[n+](C)c2ccccc21 | 193% (active)
18 | CC(C)CC#Cc1ccc([C@H]2[C@H]3CN(C(=O)c4cnccn4)CC(=O)N3[C@H]2CO)cc1 | 54.1% (active)
19 | C[C@@H]1CCCCO[C@@H](CN(C)C(=O)CCCN(C)C)[C@@H](C)CN([C@H](C)CO)C(=O)c2cc(NC(=O)CCCN(C)C)ccc2O1 | 12.7%
20 | COc1ccc(/C=C/C(=O)Nc2ccc3c(c2)OCCO3)cc1OC | 53.8% (active)
21 | COc1ccc(C(=O)OCC(=O)Nc2cc(C)on2)cc1F | 12.4%
22 | CNC(=S)N/N=C/c1ccc(OCc2ccccc2)c(Br)c1 | 107% (active)
23 | COc1cccc(CNC(=O)c2cc3c(c(-c4cccc(-c5ccc(C#N)cc5)c4)n2)[C@@H](CCO)N([S@](=O)C(C)(C)C)C3)c1 | 11.4%
24 | Cc1ccccc1S(=O)(=O)N1CC(=O)N2[C@H](CO)[C@@H](c3ccc(C#Cc4ccccc4)cc3)[C@H]2C1 | -6.46%

Row | Structure (SMILES) | activation
25 | O=C(COc1ccc(-c2ccccc2)cc1)NN=C1CCCC1 | 11%
26 | CCc1cnc(N2[C@H](C#N)[C@H](c3ccccc3-c3ccccc3C)[C@H]2CO)s1 | -14.3%
27 | Cc1nc(-c2ccc([N+](=O)[O-])cc2)c(-c2ccccc2)o1 | 97.9% (active)
28 | CCc1nc2c(OCc3ccccc3)cccn2c1N(C)C(=O)c1ccco1 | 17.3%
29 | C[C@H](NC(=O)[C@@H]1[C@@H](CO)[C@@H]2Cn3c(ccc(-c4cccc(F)c4)c3=O)[C@@H]2N1C)c1ccccc1 | -1.52%
30 | Cc1ccc(COC(=O)CN2C(=O)NC3(CCCC3)C2=O)cc1 | 6.93%
31 | C[C@H]1CN([C@@H](C)CO)C(=O)c2cccc(NC(=O)Nc3ccc(F)cc3)c2O[C@H]1CN(C)S(=O)(=O)c1cn(C)cn1 | 6.95%
32 | C[C@@H]1CC=CC[C@H](c2ccc(F)cc2)NC(=O)[C@@H](Cc2ccccc2)N(C)C(=O)c2ccccc2O1 (mixture of isomers) | -20.2%
33 | C/C=C/c1ccc2c(c1)O[C@@H](CN(C)C(=O)c1ccncc1)[C@@H](C)CN([C@H](C)CO)S2(=O)=O | 9.46%
34 | COc1ccc(CCNC(=O)CCC(=O)NC2CCCCC2)cc1OC | -1.71%
35 | Oc1c(Br)cc(/C=N/NC(=S)NCC2CCCO2)cc1Br (stereo not drawn) | -34.5%
36 | O=C(C[C@H]1C=C[C@H](NC(=O)c2cccc(F)c2)[C@@H](CO)O1)NCc1ccc(Oc2ccccc2)cc1 | 8.87%
37 | O=C(CN1CCCCC1)Nc1ccccc1C(=O)NC1CC1 | 22.4%
38 | O=C(CN(CC1CCCO1)C(=O)CNS(=O)(=O)c1ccc(F)cc1)NCc1ccco1 (stereo not drawn) | 16.2%
39 | C[C@@H]1CN([C@H](C)CO)C(=O)c2cc(C#Cc3ccncc3)cnc2O[C@H]1CN(C)Cc1ccncc1 | 9.79%
40 | O=C(Nc1ccccc1F)N1CC(=O)N2[C@H](CO)[C@H](c3ccc(C#CC4CC4)cc3)[C@@H]2C1 | -9.47%
41 | CC(=O)Nc1ccc2c(c1)CC(=O)N(C)C[C@H](C)[C@H](CN(C)S(C)(=O)=O)O2 | 17.7%
42 | C[C@@H]1CN([C@@H](C)CO)C(=O)Cc2cc(NC(=O)Cc3ccccc3)ccc2O[C@H]1CN(C)Cc1ccc(C(=O)O)cc1 | 12.1%
43 | COc1ccc(CCNC(=O)CSc2nc(-c3ccc(OC)c(OC)c3)ccc2C#N)cc1 | 46.1%
44 | CCCCCN1CC(O)=C(c2nc(-c3ccc(Cl)cc3)cs2)C1=N | 35.7%
45 | CO[C@H]1CN(C)C(=O)c2cc(NC(C)=O)ccc2OC[C@H](C)N(C(=O)CN(C)C)C[C@@H]1C | 13.5%
46 | c1ccc(CCN2CN=C(Nc3nc4ccccc4o3)NC2)cc1 | -24.2%
47 | CCOC(=O)c1c(NC(=O)C2CCN(S(=O)(=O)c3ccc(Cl)cc3)CC2)sc2c1CCCC2 | -4.47%
48 | CC(C)(C)Oc1ccccc1Nc1nc(NCCO)nc(N2CCCC2)n1 | -9.68%
